# In paper PMC4336329 (PLoS ONE, 2015):
# About 14,000 (4.5%) of roughly 310,000 compounds showed an effect of 50% or more. Effects have a minus sign here. The sample holds strong results, similar compounds and a random draw of the others, so the mix is not that of the screen.
# Biological target: human ether-à-go-go-related gene (hERG) potassium channel (human, UniProt Q12809)
# Assay: primary screen, population patch clamp on CHO cells stably expressing hERG; higher = less effect of the substance
# 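Also: peak tail current of the secondary pulse compared with the same well before compound.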
# Chain of human ether-à-go-go-related gene (hERG) potassium channel (Q12809 whole entry, looked up): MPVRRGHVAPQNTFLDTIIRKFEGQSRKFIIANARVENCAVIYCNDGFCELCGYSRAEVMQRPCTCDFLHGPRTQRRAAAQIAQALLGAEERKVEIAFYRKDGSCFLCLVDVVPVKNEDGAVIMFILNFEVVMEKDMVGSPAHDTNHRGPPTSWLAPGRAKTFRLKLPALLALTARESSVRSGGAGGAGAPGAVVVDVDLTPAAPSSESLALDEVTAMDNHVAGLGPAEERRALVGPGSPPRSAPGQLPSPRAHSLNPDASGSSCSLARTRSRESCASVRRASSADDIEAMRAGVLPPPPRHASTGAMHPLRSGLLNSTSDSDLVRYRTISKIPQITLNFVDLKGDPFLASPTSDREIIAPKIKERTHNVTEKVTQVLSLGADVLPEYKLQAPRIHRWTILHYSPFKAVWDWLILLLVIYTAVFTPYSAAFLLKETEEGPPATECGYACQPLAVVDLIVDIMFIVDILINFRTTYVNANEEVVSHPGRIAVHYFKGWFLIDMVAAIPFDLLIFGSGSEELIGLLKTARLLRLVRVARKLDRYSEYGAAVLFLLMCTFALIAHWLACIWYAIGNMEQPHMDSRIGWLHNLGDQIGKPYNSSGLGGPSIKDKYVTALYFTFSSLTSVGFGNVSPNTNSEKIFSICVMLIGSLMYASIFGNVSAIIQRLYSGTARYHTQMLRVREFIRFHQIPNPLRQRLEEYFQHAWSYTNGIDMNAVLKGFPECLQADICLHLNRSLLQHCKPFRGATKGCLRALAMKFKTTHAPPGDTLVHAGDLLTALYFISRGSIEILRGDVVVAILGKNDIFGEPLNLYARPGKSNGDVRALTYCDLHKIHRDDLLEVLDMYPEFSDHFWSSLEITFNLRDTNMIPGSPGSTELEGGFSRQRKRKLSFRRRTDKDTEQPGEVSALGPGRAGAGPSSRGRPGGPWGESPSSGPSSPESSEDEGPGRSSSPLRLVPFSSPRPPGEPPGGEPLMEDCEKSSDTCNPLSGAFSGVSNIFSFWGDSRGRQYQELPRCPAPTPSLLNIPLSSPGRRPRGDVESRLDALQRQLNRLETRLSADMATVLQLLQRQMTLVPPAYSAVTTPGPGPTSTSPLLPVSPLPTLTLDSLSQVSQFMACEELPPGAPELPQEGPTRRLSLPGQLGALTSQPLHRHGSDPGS
row,Compound,"hERG current change (%, negative = inhibition) at 10uM [%]"
1,CCN(CC(=O)N1CCN(C)CC1)S(=O)(=O)c1ccc(Cl)cc1,-5.94
2,CC(C)(C)c1ccc(OCCN2CCCC2)cc1,-20.6
3,O=c1c2cnn(-c3ccccc3)c2ncn1Cc1ccco1,-7.57
4,COc1ccc(Cc2nc3ccccc3n2CC(=O)N/N=C/c2ccc(O)cc2)cc1OC,0.975
5,CCCn1c(=O)c2c(nc3n2CCCN3Cc2ccccc2)n(C)c1=O,-34.3
6,CC1CCCC(C)N1C(=O)CSc1nc2c(c(=O)n(C)c(=O)n2C)n1C (stereo not drawn),5.34
7,O=C(COCc1cc(-c2ccc3c(c2)OCO3)on1)N1CCCCC1,4.66
8,CC(NCc1ccc(Cl)cc1)C(O)c1ccccc1.Cl (stereo not drawn),0.613
9,COc1ccc(N(CC(=O)Nc2ccc(C)cn2)S(=O)(=O)c2c(C)noc2C)cc1,-24.8
10,S=C(NCCc1ccccc1)NCCc1cnc[nH]1,-4.01
11,C=CCc1ccc(OCC(O)COCC)c(OC)c1 (stereo not drawn),-3.56
12,Cn1c(SCC(=O)NCc2ccc3c(c2)OCO3)nnc1-c1cccs1,-17.1
13,Cn1c(/C=C/c2ccccc2[N+](=O)[O-])nc2ccccc2c1=O,5
14,COc1ccc(CCNC(=O)c2cc3c(=O)n4ccccc4nc3n(CCN3CCOCC3)c2=N)cc1,-77.8
15,Cc1ccc(C(=O)N/C(=C/c2cccs2)C(=O)NCCCn2ccnc2)cc1,-71.9
16,Cc1ccccc1CN1C(=O)c2ccccc2Sc2ccc(C(=O)NCCCN3CCOCC3)cc21,-62.9
17,O=C(OCC(=O)N(CCc1ccccc1)Cc1ccccc1)c1cc(S(=O)(=O)N2CCOCC2)ccc1F,-10.8
18,Cl.O=C(OC[C@@H]1CCCN2CCCC[C@H]12)c1cc2ccccc2oc1=O,-50.1
19,CCn1c(COc2ccccc2)nnc1SCc1ccc(C#N)cc1,-54.1
20,Cc1ccc(-c2nnc(SCC(=O)N3CCCC3)o2)cc1C,-0.309

row,Compound,"hERG current change (%, negative = inhibition) at 10uM [%]"
1,O=C1COc2ccc(S(=O)(=O)CCC(=O)N3CCN(c4cccc(C(F)(F)F)c4)CC3)cc2N1,-46.3
2,O=C(OCC(=O)N1CCCCCC1)c1cnc(Cl)c(Cl)c1,-2.83
3,O=S(=O)(Nc1cccc2ccccc12)c1cccc2nonc12,3.98
4,COc1cccc(-c2nn(C)c3sc(C(=O)NCCCN(C)Cc4ccccc4)cc23)c1,-52.2
5,CCN(CC)S(=O)(=O)c1ccc(C(=O)OCCNC(=O)c2cccnc2)cc1,-2.68
6,O=C(Cc1ccccn1)c1ccccc1,30.3
7,COc1ccc(S(=O)(=O)N2CCCCCC2)cc1NC(=O)c1ccccc1,10.5
8,CN(C)c1cccc(C(=O)Nc2nnc(Cc3ccccc3)s2)c1,0.344
9,CC(C)n1c(SCC(=O)Nc2ccccc2N2CCCCC2)nc2c1c(=O)n(C)c(=O)n2C,-36.7
10,COCCN(C(=O)c1cc2c(s1)CCCCC2)c1c(N)n(CC(C)C)c(=O)[nH]c1=O,3.04
11,COc1cccc(CN2CC=C(c3ccc(F)cc3)CC2)c1,-26.5
12,CN(c1ccccc1)c1nc(N)c([N+](=O)[O-])c(NCc2ccccc2)n1,17.6
13,Cl.c1ccc(CN2CCN(CCN3CCn4c3nc3ccccc34)CC2)cc1,-75.8
14,CC(C)CNC(=O)/C(C#N)=C1\N=C(NC(=O)c2ccco2)c2ccccc21,-60.4
15,Cn1c(Sc2ccc(C(=O)O)cc2[N+](=O)[O-])nnc1-c1ccccc1,-6.68
16,Cc1ccc(NC(=O)Nc2sc(=S)n(C)c2C)cc1,15.4
17,FC(F)(F)c1cccc(Cc2noc(CN3CCCC3)n2)c1,15.6
18,CCCCNC(=O)c1cccc(S(=O)(=O)N2CC3(C)CC2CC(C)(C)C3)c1 (stereo not drawn),-26.7
19,COc1ccccc1Oc1ccccc1[N+](=O)[O-],5.95
20,Cc1ccc(C)c(N(C(=O)CNC(=O)c2ccco2)C(C(=O)NC2CCCCC2)c2cccnc2)c1 (stereo not drawn),15.3

row,Compound,"hERG current change (%, negative = inhibition) at 10uM [%]"
1,CCC1CCCCN1CCNC(=O)CNS(=O)(=O)c1ccc2nc(C)sc2c1 (stereo not drawn),10.5
2,O=c1ccnc(Nc2ccc(Cl)cc2)[nH]1,-10.3
3,COc1ccc(OCc2cc(C(=O)NCC(C)(C)N3CCOCC3)no2)c(Cl)c1,-31.8
4,CC(NCc1ccc(Cl)c(Cl)c1)C(O)c1ccccc1.Cl (stereo not drawn),-0.311
5,Cn1cnc(S(=O)(=O)NCc2ccccc2)c1,2.77
6,CCOC(=O)N1CCN(C(=O)c2ccc3c(c2)sc2nc(-c4ccccc4)cn23)CC1,-49.3
7,O=C(CN1C(=O)C2CC=CCC2C1=O)Nc1ccc(OC(F)(F)F)cc1 (stereo not drawn),-14.2
8,CC(=O)NCCC(=O)N1CCc2c([nH]c3ccccc23)C1c1cccc(Cl)c1 (stereo not drawn),-24.2
9,CC(=O)N1CCN(c2ccc(NC(=O)c3ccc(C)cc3)cc2)CC1,5.89
10,COCc1ccc(CN2CCCC(CO)(Cc3ccccc3C)C2)o1 (stereo not drawn),2.18
11,CSc1nnc(-c2ccc(S(=O)(=O)N3CCOCC3)cc2)n1C,-25
12,COCCn1c(SCc2nnc(-c3ccc(OC)c(OC)c3)o2)nnc1-c1ccncc1,1.42
13,O=C(NCCN1CCN(Cc2ccc([N+](=O)[O-])cc2)CC1)C(=O)Nc1ccccc1,-64.3
14,COCC1CCCCN1Cc1cn(-c2ccccc2)nc1-c1ccc2c(c1)OCO2 (stereo not drawn),-37.1
15,CCCCCN(C(=O)CCC(=O)OCc1ccc(Cl)cc1Cl)c1c(N)n(CCCC)c(=O)[nH]c1=O,-50.1
16,O=C(O)C(=O)O.O=C(c1ccccc1)c1ccc(OCCCN2CCCC2)cc1,-70.6
17,Fc1ccc(C(c2nnnn2Cc2ccccc2)N2CCSCC2)cc1 (stereo not drawn),-2.85
18,COc1ccc(N2CCN(CCC(O)c3ccc4ccccc4c3)CC2)cc1 (stereo not drawn),-68.3
19,COc1ccccc1N1CCN(C(=O)c2cc(-c3ccc(F)cc3)on2)CC1,19.1
20,COc1ccccc1-c1coc2c(CN3CCC(C)CC3)c(O)ccc2c1=O,7.18
